High-throughput results as filed in PubChem.
PKM2 act = qHTS Assay for Activators of Human Muscle isoform 2 Pyruvate Kinase; Potency, µM (series often up to 57.5 µM), for the others: at the top dose activation, hits mostly activators; Pyruvate kinase PKM (Homo sapiens), P14618; 260,000 compounds, 0.34% hits; AID 1631, 2009; purified PKM2, Kinase-Glo ATP luminescence, activation; response scale: 0% is enzyme alone, no compound; also: % is scaled to controls: 0 for no effect and ±100 for the full control effect; nearly all actives have a fitted effect of over 55% in size
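Purified hPK-M2 (>95% pure) converted ADP (0.1 mM final) to ATP with 0.5 mM PEP in 50 mM imidazole pH7.2, KCl, MgCl2, Tween 20, BSA; 1 h at room temperature. ATP detected by Kinase-Glo luminescence.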
VDR inhibitor = Inhibitors of the vitamin D receptor (VDR): qHTS; 400,000 compounds, 0.93% hits; Vitamin D3 receptor (Homo sapiens), P11473; VDR-SRC2-3 peptide fluorescence polarization, 2 h; Potency, µM, for the others: max response, negative = inhibition, usual class: inhibitors; also: % is scaled to controls: 0 for no effect and ±100 for the full control effect
Target sequence (P11473 whole entry, looked up): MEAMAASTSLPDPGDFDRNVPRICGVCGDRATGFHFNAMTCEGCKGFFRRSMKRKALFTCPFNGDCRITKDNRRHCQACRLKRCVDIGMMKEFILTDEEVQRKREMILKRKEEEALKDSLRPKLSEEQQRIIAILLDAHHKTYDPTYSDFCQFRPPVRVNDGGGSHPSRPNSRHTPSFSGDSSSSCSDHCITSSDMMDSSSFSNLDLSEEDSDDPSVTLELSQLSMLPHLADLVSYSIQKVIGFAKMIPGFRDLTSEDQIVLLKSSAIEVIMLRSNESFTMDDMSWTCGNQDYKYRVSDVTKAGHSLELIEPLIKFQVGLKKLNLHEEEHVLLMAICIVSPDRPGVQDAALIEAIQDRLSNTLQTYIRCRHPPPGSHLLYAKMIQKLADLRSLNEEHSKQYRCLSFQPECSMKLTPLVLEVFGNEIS
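Fluorescence polarization assay of small-molecule disruption of VDR binding to coregulator peptide SRC2-3. Compounds and controls pin-transferred, then read after 2 h incubation at ambient room temperature.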
GCN5L2 inh = qHTS Assay for Inhibitors of GCN5L2 | GCN5L2 HAT assay, ThioGlo1 CoA-SH fluorescence | 390,000 compounds, 0.21% hits | Potency, µM (top dose mostly 58.9 µM), inactives show at the highest dose activity change, negative = inhibition, usual class: inhibitors | AID 504327, 2011; also: % is scaled to controls: 0 for no effect and ±100 for the full control effect
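Fluorescence readout, Ex340nm/Em540nm: ThioGlo1 (50uM final) reacts with free CoA thiol released as 20nM GCN5L2 acetylates H3(1-25) peptide (75uM) using acetyl-CoA (70uM). Compound and enzyme sat 15 min beforehand; 20 min room-temperature reaction.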
Mito fusion yeast = qHTS Assay for Small Molecule Inhibitors of Mitochondrial Division or Activators of Mitochondrial Fusion. S. cerevisiae fusion-defective mutant growth rescue, CellTiterGlo 48 h. Potency, µM (series often up to 46.1 µM), inactives show at the highest dose growth rescue (activation), hits mostly activators. 320,000 compounds, 0.23% hits; also: % of control where 0% means no effect; nearly all actives have a fitted effect of over 45% in size
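Temperature-sensitive fusion-defective S. cerevisiae (e.g. fzo1-1, mgm1-5) were grown with compound in YPEG medium (3% ethanol, 3% glycerol) for 48 hours at 37C. Growth rescue was measured as viability by CellTiterGlo luminescence after 10 minutes at ambient.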
PLK1 PBD block = qHTS for Inhibitors of PLK1-PDB (polo-like kinase 1 - polo-box domain): Primary Screen | Serine/threonine-protein kinase PLK1 (Homo sapiens), P53350 | Plk1 PBD binding of FITC phosphopeptide, fluorescence polarization | Potency, µM, for inactives: max response, negative = inhibition, hits mostly inhibitors | 360,000 compounds, 2.8% hits; also: series mostly up to about 57 µM; % is scaled to controls: 0 for no effect and ±100 for the full control effect; nearly all actives have a fitted effect of over 65% in size
GLS inh = qHTS for Inhibitors of Glutaminase (GLS). Potency, µM (doses to about 45.5 µM), for inactives: top-dose activity change, negative = inhibition, actives largely listed as inhibitors. AID 624170, 2012. GLS enzymatic activity, qHTS titration. Glutaminase kidney isoform, mitochondrial (Homo sapiens), O94925. 410,000 compounds, 0.21% hits; also: % is scaled to controls: 0 for no effect and ±100 for the full control effect
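Read-out is an Amplex red fluorescence increase coupled through glutamate oxidase and HRP, measured before and after 30 min room-temperature incubation. hKGA is in 45 mM KH2PO4 (pH 8.2) with 0.02% Tween-20; glutamine added as 1mM solution.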
* = called active by the depositor; ? = inconclusive; nt = no result shown; ! = a repeat was not active; [ ] = dose if it differs, or a comment. The list is not random: actives were taken first. Their share in the collection is about 3.4%. Calls follow the shape of the dose curve; as a rule, active = well fitted curve in the direction sought with a large enough effect; inconclusive = small, poorly fitted or top-dose-only effect, or another doubt; inactive = no such curve, though single readings can be large; an effect the other way counts as inactive or inconclusive. Potency is read from the fitted curve at half-maximal effect.

SMILES	PKM2 act	VDR inhibitor	GCN5L2 inh	Mito fusion yeast	PLK1 PBD block	GLS inh
Cc1[nH]c2ccccc2c1C(=O)CSC(=S)N1CCCCC1	-7.1%	-10.0%	-7.9%	27.5%	-1.3%	1.8%
CCC1CN(C(=O)Nc2ccc(C(=O)O)cc2)c2cc(Cl)ccc2O1 (stereo not drawn)	nt	-14.9%	0.7%	nt	nt	5.3%
Cc1ccc(C(=O)OCn2ncc(Cl)c(Cl)c2=O)cc1	?	?	1.9%	-23.1%	?	-3.4%
O=C(Nc1ccccc1)C1C2/C=C\CCCCC21 (stereo not drawn)	1.4%	-11.5%	-4.6%	0.7%	26.7µM*	5.8%
COc1ccc(NC(=O)CN(C)C(=O)c2cnc(Cl)c(Cl)c2)cc1	nt	-14.9%	-1.8%	-9.5%	-4.7%	-2.3%
O=C(COC(=O)CN1C(=O)C2CCCCC2C1=O)Nc1cc(F)ccc1F (stereo not drawn)	nt	13.5%	-14.3%	-6.7%	-0.1%	0.8%
COc1cc(/C=C(\C#N)C(=O)N2CCOCC2)cc(Br)c1O	7.6%	7.5%	-6.0%	13.0%	21.2µM*	40.5%
Cc1occc1C(=O)Nc1cccc([N+](=O)[O-])c1	7.8%	22.4µM*	-2.1%	6.7%	-18.9%	-2.6%
CCOC(=O)C1CCCN(Cc2nc(N)nc(Nc3ccc(OC)cc3)n2)C1 (stereo not drawn)	-2.9%	-21.1%	-3.6%	-3.8%	26.7µM*	40.5%
Cc1ccc(S(=O)(=O)NCC(=O)NCC(=O)OCc2c(F)cccc2Cl)cc1	35.5µM*	20.1%	-16.9%	4.3%	-11.8%	2.3%
CCc1ccc(NCc2cc3cc(OC)c(OC)cc3n(CC(=O)Nc3cc(C)ccc3C)c2=O)cc1	nt	11.5%	-7.2%	nt	nt	11.2µM*
CC1=C(c2ccc(F)cc2)[N+](=O)C(C)(C)N1[O-]	-11.0%	1.5%	-4.3%	12.6µM*	-11.8%	1.8%
O=C(CNC(=O)c1ccccc1)OCCOc1cccc(Cl)c1	nt	2.7%	-11.7%	2.7%	1.6%	-11.5%
CCCC(C)c1nnc(NC(=O)C2CCCO2)s1 (stereo not drawn)	6.5%	-17.5%	0.8%	4.4%	29.9µM*	-9.9%
OC(CNCc1ccncc1)c1ccccc1 (stereo not drawn)	0.6%	-18.9%	17.3%	1.1%	26.7µM*	4.7%
O=C(O)c1ccc(N/N=C/c2cc(Br)cs2)cc1	nt	-15.7%	11.6%	31.6%	-11.9%	8.91µM*
c1ccc(Nc2cc(-c3ccoc3)ncn2)cc1	nt	11.2µM*	-12.9%	nt	nt	nt
N#CCCn1c(SCC(=O)NCC2CCCO2)nc2ccccc21 (stereo not drawn)	20µM*	-8.4%	-0.6%	-0.5%	-9.9%	6.7%
COc1ccc(CNC(=O)C2=CCN(S(=O)(=O)c3ccc(C)cc3)CC2)cc1	14.1µM*	-16.0%	-22.3%	0.2%	?	0.4%
CC(=O)N[C@H]1[C@H](O[C@@H]2c3ccc(c(Cl)c3)Oc3cc4cc(c3O[C@@H]3O[C@H](CO)[C@@H](O)[C@H](O)C3C)Oc3ccc(cc3Cl)C[C@H]3NC(=O)[C@@H](N)c5ccc(O)c(c5)Oc5cc(O)cc(c5)[C@H](NC3=O)C(=O)N[C@H]4C(=O)N[C@H]3C(=O)N[C@@H]2C(=O)N[C@@H](C(=O)O)c2cc(O)cc(O[C@H]4O[C@H](CO)[C@@H](O)C(O)[C@@H]4O)c2-c2cc3ccc2O)O[C@H](CO)[C@@H](O)[C@@H]1O (stereo partly drawn)	nt	-7.3%	-13.7%[21.4 µM]	nt	nt	15.8µM*
CCN(CC(=O)Nc1c(F)cccc1F)C(=O)c1ccc2c(c1)OCCO2	nt	4.1%	-2.9%	-0.1%	0.1%	3.5%
CN(CC(=O)Nc1cccc(S(=O)(=O)N(C)c2ccccc2)c1)Cc1cccs1	nt	nt	nt	nt	-6.0%	3.0%
CCc1oc2ccccc2c1C(=O)c1cc(Br)c(O)c(Br)c1	0.1%	50.1µM*!	?	-4.5%	8.44µM*	12.4%
CCOC(=O)CSC1=Nc2ccccc2C2=NC(CC(=O)NCc3ccc(OC)cc3)C(=O)N12 (stereo not drawn)	-2.8%	-3.7%	-6.2%	4.6%	-10.5%	2.24µM*
O=C(CCS(=O)(=O)c1nc(-c2ccc3c(c2)OCO3)cc(C(F)(F)F)n1)Nc1ccccc1F	nt	39.8µM*	-8.3%	nt	nt	-5.0%
SMILES	PKM2 act	VDR inhibitor	GCN5L2 inh	Mito fusion yeast	PLK1 PBD block	GLS inh
O=C(N=C1SC2CS(=O)(=O)CC2N1c1ccccc1)C1CC1 (stereo not drawn)	nt	-16.0%	-3.3%	-8.6%	3.6%	-4.3%
O=C(COC(=O)c1ccccc1C(=O)c1ccccc1)Nc1ccc(SC(F)F)cc1	-2.0%	9.0%	-8.5%	15.8µM*	-3.3%	9.3%
O=C1C(=Cc2ccco2)CCC1=Cc1ccco1	nt	?	nt	nt	?	72.7%
Cc1ccccc1Cn1c(=O)c2c(nc3n2CCCN3Cc2ccccc2)n(C)c1=O	nt	14.0%	nt	nt	-2.2%	11.2µM*
CO[C@]1(C)C[C@H]2O[C@]1(C)n1c3ccccc3c3c4c(c5c6ccccc6n2c5c31)C(=O)N(C)C4	nt	6.9%	35.8%	nt	nt	nt
FC(F)Sc1ccc(N=C2NN=C(c3ccc4c(c3)OCCO4)CS2)cc1	1.1%	-18.4%	2.3%	0.0%	-29.5%	nt
CCCCS(=O)(=O)N1CCc2nc(-c3ccc(OC)cc3C)c3c(c2C1)CO[C@@H](c1ccccc1)C3	-5.3%[11.5 µM]	nt	nt	nt	nt	nt
COc1ccc(C2=CC3=C(Br)C(=O)C(C)(OC(=O)c4cccs4)C(=O)C3=CO2)cc1 (stereo not drawn)	nt	-28.0%	nt	nt	8.44µM*	1.4%
O=S(=O)(c1ccc(Cl)cc1)N1CCN(c2nc(Nc3cc(Cl)ccc3O)nc3ccccc23)CC1	nt	-15.3%	nt	nt	nt	nt
CCC(c1nnnn1CCOC)N1CCN(c2nc3ccccc3s2)CC1 (stereo not drawn)	0.1%	3.6%	-2.8%	10.8%	-2.7%	1.0%
COC(=O)C[C@@H]1C=C[C@H](NC(=O)c2ccccc2)[C@@H](CO)O1	nt	nt	nt	nt	-4.6%	nt
C=CCC(C=C)S(=O)(=O)c1ccc(C)cc1 (stereo not drawn)	-0.8%	-1.9%	-2.7%	-1.4%	-0.6%	5.0%
CC(C)(C)OC(=O)N1CCC(c2nnc(SCc3ccccc3F)o2)CC1	nt	-2.2%	1.5%	nt	nt	-11.2%
Cc1c(Br)c([N+](=O)[O-])nn1CC(=O)NCc1ccccc1	-2.2%	?	9.8%	-19.7%	11.9µM*	-18.9%
CC(/C=N/NC(=O)c1cc(C(C)C)[nH]n1)=C\c1ccccc1	-3.4%	-19.2%	-4.4%	0.9%	29.9µM*	17.9%
O=C(O)c1ccccc1C(=O)N1N=C2/C(=C/c3cccc([N+](=O)[O-])c3)CCCC2C1c1cccc([N+](=O)[O-])c1 (stereo not drawn)	23.4%	-3.9%	-0.8%	-4.1%	67µM*	-8.8%
Fc1ccc2nc(Nc3nc4cc5c(cc4s3)OCCO5)sc2c1	-9.1%	-27.2%	-3.3%	12.6µM*	-6.6%	2.3%
CCc1cccc(NC(=O)CN(c2ccc(C)cc2)S(=O)(=O)c2cccs2)c1	nt	-19.1%	-12.1%	nt	nt	0.7%
COc1ccccc1-c1cncnc1-n1ccnc1	nt	-12.8%	-10.0%	nt	nt	nt
Cn1c2c(c(=O)n(C)c1=O)C(c1ccc(Br)cc1)C(C#N)=C(N)N2 (stereo not drawn)	3.5%	-15.2%	-8.0%	5.5%	-5.7%	-0.5%
